From PubChem BioAssay (NCI)
Where “and” joins values, the source holds several entries; their conditions need not be identical. Identical values can stand only once. The panel holds about 79,000 compounds, 15% with a hit somewhere; the sample as a whole holds those more often. The source holds several records for some structures; these can differ, active in one and inactive in another. Calls of active or inactive are those of the source. No stated cut-off is given here; in the data, active means growth inhibition above about 70%; inactive means the rest. Where a SMILES comes first, the peptide text is derived from it.

How the values were obtained:
[1] = NCI Yeast Anticancer Drug Screen. Data for the rad50 strain (AID 155);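 further: 0% = growth of vehicle-only cultures of the same strain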; conditions: S. cerevisiae rad50 strain growth inhibition, stronger effect = higher value
How it was run: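 Relative growth inhibition (compound vs vehicle) was measured in yeast with a defined repair-gene alteration.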

[2] = NCI Yeast Anticancer Drug Screen. Data for the mec2-1 strain (AID 157); conditions: S. cerevisiae mec2-1 strain, stronger effect = higher value
How it was run: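 Strain: mec2-1 (DNA repair/cell cycle alteration). Compound exposure, then growth measured; inhibition expressed relative to vehicle.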

[3] = NCI Yeast Anticancer Drug Screen. Data for the sgs1 mgt1 strain (AID 161);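 further: 0% = growth of cultures given vehicle only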; conditions: S. cerevisiae sgs1 mgt1 strain, stronger effect = higher value
How it was run: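 Read-out: growth inhibition vs vehicle controls. Cells: mutant yeast strain deficient in DNA damage repair.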

[4] = NCI Yeast Anticancer Drug Screen. Data for the cln2 rad14 strain (AID 165);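 further: 0% = growth equal to vehicle treated cultures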; conditions: S. cerevisiae cln2 rad14 strain, stronger effect = higher value
How it was run: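 Compounds are applied to the cln2 rad14 yeast strain, and growth is then compared with that of vehicle-treated cultures to give inhibition.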

[5] = NCI Yeast Anticancer Drug Screen. Data for the bub3 strain (AID 167); conditions: S. cerevisiae bub3 mutant strain, stronger effect = higher value
How it was run: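 Screening used yeast with an engineered genetic alteration affecting cell cycle control. Compound-exposed cultures were compared with vehicle cultures, and reduced growth was taken as inhibition.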

[6] = NCI Yeast Anticancer Drug Screen. Data for the mlh1 rad18 strain (AID 175); conditions: S. cerevisiae mlh1 rad18 strain growth inhibition, stronger effect = higher value
How it was run: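 Read-out is yeast growth inhibition, calculated against vehicle-only controls. The compound was applied to a strain engineered with DNA damage repair alterations.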

[7] = at 5.0 µM (retest, dose inferred, filed as 0.5)
[8] = at 50.0 µM (retest, dose inferred, filed as 5.0)

Measured: growth inhibition

CN(C)C(=Nc1nc(=[N+](C)C)ss1)N(C)C
inactive: [1]; [7] -17% | [1]; [8] -10% | [2]; [7] 3% | [2]; [8] 8% | [2]; at 50.0 µM 44.2% | [3]; [7] 8% | [3]; [8] -19% | [4]; [7] 12% | [4]; [8] 13% | [4]; at 50.0 µM 30.4% | [5]; [7] 10% | [5]; [8] 10% | [5]; at 50.0 µM 49.4% | [6]; [7] 15% | [6]; [8] 13%
active: [1]; at 50.0 µM 93% | [3]; at 50.0 µM 86% | [6]; at 50.0 µM 81.8%

Cc1cc(O)c(C(C)C)cc1Cl
13.2% (inactive) and 97.5% (active): [5]; at 50.0 µM
45.5% (inactive) and 99.2% (active): [3]; at 50.0 µM
26.8% (inactive) and 98.8% (active): [6]; at 50.0 µM
inactive: [1]; [7] 5% | [2]; [7] 4% | [3]; [7] -6% | [3]; [8] 38% | [4]; [7] -4% | [4]; [8] 48% | [5]; [7] -4% | [6]; [7] 7%
53.1% (inactive) and 98.7% (active): [1]; at 50.0 µM
41% (inactive) and 98.6% (active): [2]; at 50.0 µM
4.75% (inactive) and 79.6% (active): [4]; at 50.0 µM
active: [1]; [8] 79% | [2]; [8] 90% | [5]; [8] 98% | [6]; [8] 84%

c1ccc(-c2[nH]c3ccccc3c2-c2ccccn2)cc1
active: [1]; at 50.0 µM 91.8% | [2]; at 50.0 µM 99.3% | [3]; at 50.0 µM 95.6% | [4]; at 50.0 µM 99.1% | [5]; at 50.0 µM 98.7% | [6]; at 50.0 µM 98.8%
inactive: [1]; [7] 3% | [1]; [8] 8% | [2]; [7] -2% | [2]; [8] -2% | [3]; [7] 4% | [3]; [8] 23% | [4]; [7] 4% | [4]; [8] 8% | [5]; [7] 0% | [5]; [8] 2% | [6]; [7] 5% | [6]; [8] 13%

Oc1cc2c(cc1C(c1ccc3c(c1)OCO3)N1CCN(C(c3ccc4c(c3)OCO4)c3cc4c(cc3O)OCO4)CC1)OCO2 (configuration not stated)
inactive: [1]; [7] 2% | [2]; [7] -1% | [3]; [7] 8% | [4]; [7] 8% | [4]; [8] 49% | [4]; at 50.0 µM 24.4% | [5]; [7] 2% | [5]; [8] -1% | [5]; at 50.0 µM 54.2% | [6]; [7] 3%
active: [1]; [8] 98% | [1]; at 50.0 µM 81.9% | [2]; [8] 99% | [2]; at 50.0 µM 92.8% | [3]; [8] 98% | [3]; at 50.0 µM 78.2% | [6]; [8] 94% | [6]; at 50.0 µM 93.2%

Cc1[nH]c2ccccc2c1C1Cc2ccccc2N1 (configuration not stated)
-12% (inactive) and 76% (active): [5]; [8]
30.6% (inactive) and 94.2% (active): [5]; at 50.0 µM
14% (inactive) and 79% (active): [3]; [8]
15% (inactive) and 76% (active): [1]; [8]
inactive: [1]; [7] 14% and 19% | [1]; at 50.0 µM 37.1% and 57.5% | [2]; [7] 12% and 24% | [2]; [8] 14% and 59% | [3]; [7] 16% and 25% | [4]; [7] 10% and 16% | [4]; [8] 6% and 29% | [4]; at 50.0 µM 47.4% and 67.6% | [5]; [7] 9% and 15% | [6]; [7] 15% and 20% | [6]; [8] 37% and 52%
46.3% (inactive) and 81.3% (active): [3]; at 50.0 µM
36.2% (inactive) and 78.5% (active): [2]; at 50.0 µM
69.7% (inactive) and 96.2% (active): [6]; at 50.0 µM

CNC(=O)N(C)CN(C)C(=O)NC
inactive: [1]; [7] 0% | [1]; [8] 9% | [1]; at 50.0 µM 17.1% and 17.2% | [2]; [7] -1% | [2]; [8] 2% | [2]; at 50.0 µM -11.9% and 17.7% | [3]; [7] -3% | [3]; [8] 7% | [3]; at 50.0 µM 4% and 19.8% | [4]; [7] -4% | [4]; [8] -9% | [4]; at 50.0 µM 26.8% and 18.6% | [5]; [7] -5% | [5]; [8] -8% | [5]; at 50.0 µM 2.8% and -19.9% | [6]; [7] -5% | [6]; [8] 7% | [6]; at 50.0 µM 3.75% and 40.1%

O=C1C(Cl)=C(Cl)C(Cl)(Cl)C(Cl)=C1Cl
98.8% (active) and 55.9% (inactive): [5]; at 50.0 µM
98.7% (active) and -4.55% (inactive): [4]; at 50.0 µM
97.7% (active) and 66.2% (inactive): [3]; at 50.0 µM
99.2% (active) and 52.9% (inactive): [2]; at 50.0 µM
inactive: [1]; [7] 24% and 61% | [1]; at 50.0 µM 60.4% and 64.4% | [2]; [7] 24% and 42% | [3]; [7] 18% and 69% | [4]; [7] 19% and 13% | [5]; [7] 22% and 19% | [6]; [7] 37% and 50%
active: [1]; [8] 99% | [2]; [8] 100% | [3]; [8] 99% | [4]; [8] 99% and 98% | [5]; [8] 99% and 100% | [6]; [8] 99% | [6]; at 50.0 µM 98.1% and 70.8%

COC(=O)C#CC(=O)OC
inactive: [1]; [7] 14% | [1]; at 50.0 µM 32% and -2.9% | [2]; [7] 14% | [3]; [7] -15% | [3]; at 50.0 µM 7.05% and 45% | [4]; [7] 21% | [4]; at 50.0 µM 17.9% and 9.6% | [5]; [7] -18% | [6]; [7] -2% | [6]; at 50.0 µM 21.8% and 49.8%
9.8% (inactive) and 77.9% (active): [2]; at 50.0 µM
active: [1]; [8] 96% | [2]; [8] 99% | [3]; [8] 84% | [4]; [8] 96% | [5]; [8] 99% | [6]; [8] 98%
0.8% (inactive) and 74% (active): [5]; at 50.0 µM

CC(C)C(NC(=O)C(N)CCC(=O)O)C(=O)O (stereo not drawn) (H-Glu-Val-OH; configuration not given here)
inactive: [1]; [7] -3% | [1]; [8] 2% | [1]; at 50.0 µM 15.7% | [2]; [7] -1% | [2]; [8] 5% | [2]; at 50.0 µM 2.15% | [3]; [7] 0% | [3]; [8] 1% | [3]; at 50.0 µM -9.35% | [4]; [7] 5% | [4]; [8] 7% | [4]; at 50.0 µM 45% | [5]; [7] -1% | [5]; [8] 0% | [5]; at 50.0 µM -8.25% | [6]; [7] -3% | [6]; [8] 4% | [6]; at 50.0 µM 9.95%

CN(C)Cc1c(O)ccc2ccccc12
-18.8% (inactive) and 85.1% (active): [4]; at 50.0 µM
active: [1]; [8] 89% | [2]; [8] 98% | [3]; [8] 97% | [4]; [8] 96% | [5]; [8] 97% | [6]; [8] 99%
inactive: [1]; [7] 2% | [1]; at 50.0 µM -32.9% and 45% | [2]; [7] 1% | [3]; [7] 2% | [3]; at 50.0 µM -52.2% and 43.4% | [4]; [7] -6% | [5]; [7] 0% | [5]; at 50.0 µM -32.4% and 23.8% | [6]; [7] 2% | [6]; at 50.0 µM -32.2% and 39.2%
-33% (inactive) and 90.2% (active): [2]; at 50.0 µM

CN(C)C(=S)SC(=S)N(C)C
active: [1]; [7] 97% and 96% | [1]; [8] 99% and 98% | [1]; at 50.0 µM 97.3% and 99% | [2]; [7] 98% and 94% | [2]; [8] 99% | [2]; at 50.0 µM 98.8% and 98.5% | [3]; [7] 97% and 94% | [3]; [8] 99% | [3]; at 50.0 µM 99.2% | [4]; [8] 97% | [4]; at 50.0 µM 87% and 97.2% | [5]; [7] 99% and 88% | [5]; [8] 99% and 98% | [5]; at 50.0 µM 98.5% and 99.2% | [6]; [7] 99% and 96% | [6]; [8] 99% | [6]; at 50.0 µM 98% and 98.8%
97% (active) and 50% (inactive): [4]; [7]

O=C(CCl)Nc1ccc(C(=O)N/N=C/c2ccc(Cl)cc2)cc1
inactive: [1]; [7] 57% | [1]; at 50.0 µM -8.7% | [2]; [7] 26% | [2]; [8] 65% | [2]; at 50.0 µM -32.9% | [3]; [7] 42% | [3]; at 50.0 µM -21.8% | [4]; [7] 23% | [4]; [8] 57% | [4]; at 50.0 µM 7.05% | [5]; [7] 45% | [5]; at 50.0 µM -14.4% | [6]; [7] 41% | [6]; at 50.0 µM -27.7%
active: [1]; [8] 90% | [3]; [8] 70% | [5]; [8] 82% | [6]; [8] 80%

c1ccc(C(c2ccccc2)n2ccnc2)cc1
active: [1]; at 50.0 µM 76.2% | [6]; at 50.0 µM 80.7%
inactive: [1]; [7] -95% | [1]; [8] -13% | [2]; [7] -11% | [2]; [8] 18% | [2]; at 50.0 µM 60% | [3]; [7] -23% | [3]; [8] 37% | [3]; at 50.0 µM 43.5% | [4]; [7] -27% | [4]; [8] -21% | [4]; at 50.0 µM 66.6% | [5]; [7] -57% | [5]; [8] 2% | [5]; at 50.0 µM 59.4% | [6]; [7] -72% | [6]; [8] 1%

COC1C(O)C(C)OC(OC2C(Oc3cccc4c(O)c5c(=O)oc6ccc(C)c7c(=O)oc(c34)c5c67)OC(C)C3O[C@H](c4ccccc4)OC32)C1O (some centres not stated)
active: [1]; [7] 82% | [1]; [8] 96% | [1]; at 50.0 µM 86.5% | [2]; [7] 70% | [2]; [8] 96% | [2]; at 50.0 µM 88.5% | [3]; [7] 73% | [3]; [8] 96% | [3]; at 50.0 µM 91% | [4]; [8] 96% | [4]; at 50.0 µM 88.3% | [5]; [7] 74% | [5]; [8] 95% | [5]; at 50.0 µM 89.6% | [6]; [7] 77% | [6]; [8] 93% | [6]; at 50.0 µM 77.3%
inactive: [4]; [7] 59%
